Results with a measured potency or affinity are listed apart. Calls of active or inactive are those of the source.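 How the source made its calls: active means toxic compound whose fitted half-effect dose of signal loss is at most twice its top tested dose; inconclusive means flat fit losing 30 to 70% signal, or poor fit; inactive means the rest.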
experiment: HeLa cell viability loss – plate reader, dry powder, cytotoxicity control, dose response (AID 651946); conditions: ATP luminescence (CellTiter-Glo), 48 h; series mostly up to 26 µM; activity change, negative = cytotoxicity: at the top concentration

SMILES | activity change, negative = cytotoxicity
c1ccc(CSc2nnc(-c3ccccc3)s2)cc1 | 6.56% (inactive)
CN(C)CCSc1nnc(-c2ccccc2)o1 | 1.24% (inactive)
Clc1ccc(-c2nnc(SCc3cn(Cc4ccccc4)nn3)o2)cc1 | 2.21% (inactive)
O=S(=O)(Cc1ccccc1)c1nnc(-c2ccccc2)o1 | -6.44% (inactive)
Clc1cccc(CSc2nnc(-c3ccccc3)o2)c1 | -6.13% (inactive)
Fc1ccc(CSc2nnc(-c3ccncc3)o2)cc1 | 13.1% (inactive)
c1ccc(-n2cc(CSc3nnc(C4CCCC4)o3)nn2)cc1 | 0.271% (inactive)
c1ccc(CSc2nnc(-c3cccs3)o2)cc1 | 2.53% (inactive)
Fc1ccc(CSc2nnc(-c3ccc(Cl)cc3)o2)cc1 | 1.58% (inactive)
c1ccc(CSc2nnc(C3CCCC3)o2)cc1 | -9.51% (inactive)
FC(F)(F)c1cccc(CSc2nnc(-c3ccccc3)o2)c1 | 1.42% (inactive)
COc1ccc(-c2nnc(SCc3ccc(Cl)cc3)o2)cc1 | -8.74% (inactive)
c1ccc(CSc2nnc(-c3ccccn3)o2)cc1 | -8.45% (inactive)
Fc1ccc(-c2nnc(SCc3ccccn3)o2)cc1 | -15.3% (inactive)
c1ccc(-c2nnc(SCc3ccccn3)o2)cc1 | -1.07% (inactive)
c1ccc(CSc2nnc(-c3cccnc3)o2)cc1 | 8.35% (inactive)
c1ccc(-c2ccc(CSc3nnc(-c4ccccc4)o3)cc2)cc1 | -10.5% (inactive)
CCSc1nnc(-c2ccccc2)o1 | -0.855% (inactive)
FC1(F)CCN(CCSc2nnc(-c3ccccc3)o2)CC1 | 0.895% (inactive)

SMILES | activity change, negative = cytotoxicity
FC(F)(F)Oc1ccc(CSc2nnc(-c3ccccc3)o2)cc1 | 13.6% (inactive)
COc1ccccc1-c1nnc(SCc2ccccc2)o1 | -6.55% (inactive)
c1ccc(CNc2nnc(-c3ccccc3)o2)cc1 | 11.4% (inactive)
Clc1ccc(CSc2nnc(-c3ccccc3)o2)cc1 | -9.93% (inactive)
Clc1cccc(-c2nnc(SCc3ccccc3)o2)c1 | 5.52% (inactive)
Fc1ccc(-c2nnc(SCc3ccccc3)o2)cc1 | 12.4% (inactive)
Cc1ccc(-c2nnc(SCc3ccccc3)o2)cc1 | 13.6% (inactive)
COc1ccccc1-c1nnc(SCc2ccccn2)o1 | -18.6% (inactive)
Brc1ccc(CSc2nnc(-c3ccccc3)o2)cc1 | -1.08% (inactive)
c1ccc(CSc2nnc(-c3cnco3)o2)cc1 | 6.24% (inactive)
CS(=O)(=O)c1cccc(CSc2nnc(-c3ccccc3)o2)c1 | -5.96% (inactive)
COc1ccc(-c2nnc(SCc3ccccn3)o2)cc1 | -23.8% (inactive)
Fc1ccc(Cn2cc(CSc3nnc(C4CCC4)o3)nn2)cc1 | -6.56% (inactive)
Fc1ccccc1-c1nnc(SCc2ccccc2)o1 | 2.75% (inactive)
FC(F)(F)c1cccc(-c2nnc(SCc3ccccc3)o2)c1 | 6.67% (inactive)
c1ccc(-c2nnc(SC3CCCCC3)o2)cc1 | 7.66% (inactive)
c1ccc(-c2nnc(SCCN3CCCC3)o2)cc1 | -0.13% (inactive)
CS(=O)(=O)c1cccc(-c2nnc(SCc3ccccc3)o2)c1 | 4.62% (inactive)

— PubChem BioAssay AID651946 (Broad Institute, 2012)
